Results as given in PubChem BioAssay (NCATS).
Where “and” joins values, the source holds several entries; their conditions need not be identical. Equal entries are not always repeated. Records with an inconclusive call do not appear. Entries that show only a call come without a potency. Calls of active or inactive are those of the source. Unless noted, calls come from the whole dose curve; as a rule, active = well fitted inhibition curve with a large enough effect; inconclusive = small, poorly fitted or top-dose-only effect; inactive = no such curve, though single readings can be large or run the other way.
Potency is the fitted concentration of half-maximal effect.

Target: Aldehyde dehydrogenase, mitochondrial (Homo sapiens) (UniProt P05091)
Test: qHTS for Inhibitors of the Aldehyde Dehydrogenase Family (ALDH2) Confirmatory screens (AID 2061303; active = well fitted inhibition curve with a large enough effect; title and protocol of this record describe different tests; note: nearly all actives have a fitted effect of over 45% in size)
Conditions: ALDH inhibition qHTS; series mostly up to 45.4 µM
With `O=C1C[C@@H](c2ccc(O)cc2)Oc2cc(O)ccc21` the Potency was “inactive”.
With `CC/C=C\[C@H](O)[C@H](O)C1=C(C)C(=O)[C@]2(O1)C(=O)N[C@@](O)(C(=O)c1ccccc1)[C@@H]2O` the Potency was “inactive”.
For `NC(N)=NCCC[C@H](NC(=O)c1sccc1NS(=O)(=O)c1cccc2nsnc12)C(=O)O`, the Potency was “inactive”.
With `Cc1cn(C[C@H](N)C(=O)O)c(=O)n(Cc2ccsc2C(=O)O)c1=O` the Potency was “inactive”.
In the case of `C[S+](CC[C@H](N)C(=O)[O-])C[C@H]1O[C@@H](n2cnc3c(N)ncnc32)[C@H](O)[C@@H]1O` (stereo partly drawn), the Potency is reported as “inactive”.
With `COc1cccc(OC)c1C(=O)N[C@@H]1C(=O)N2[C@@H]1SC(C)(C)[C@@H]2C(=O)O` the Potency was “inactive”.
For `COC(=O)[C@]1(Cc2ccc(O)c(CC=C(C)C)c2)OC(=O)C(O)=C1c1ccc(O)cc1`, the Potency was “inactive”.
With `N[C@@]1(C(=O)O)CC[C@H]2[C@H](C(=O)O)[C@H]21` the Potency was “inactive”.
In the case of `NC(=O)[C@H]1CCS[C@@H]2C[C@]3(CCCN3C(=O)Cc3ccc(NC(=O)COc4ccc(Cl)cc4Cl)cc3)C(=O)N12`, the Potency is reported as “inactive”.
With `C=C1C(=O)O[C@H]2C[C@@H](C)[C@@H]3CCC(=O)[C@@]3(C)C[C@H]12` the Potency was “inactive”.
In the case of `NCc1ccc(OCCCc2sc(-c3ccc4c(c3)/C(=N/Nc3nc5ccccc5s3)CCC4)nc2C(=O)O)cc1`, the Potency is reported as “inactive”.
With `O=C(O)c1cccc(-c2noc(-c3ccccc3F)n2)c1` the Potency was “inactive”.
For `CC(O)(C#Cc1ccc2c(c1)N(c1nc(N)ncc1Cl)CC2)c1nccs1` (stereo not drawn), the Potency was “inactive”.
In the case of `CCOC(=O)[C@H](CCc1ccccc1)N[C@@H](C)C(=O)N1C(=O)N(C)C[C@H]1C(=O)O`, the Potency is reported as “inactive”.
With `O=C(CCN1CCN(C(=O)OCc2cc(Cl)cc(Cl)c2)CC1)c1ccc2[nH]c(=O)oc2c1` the Potency was 283 nM (active) and 5.62 µM (active).
With `C=C1CC[C@@H]2[C@](C)(CO)[C@H](O)CC[C@@]2(C)[C@@H]1CC(=O)C1=CCOC1=O` the Potency was “inactive”.
In the case of `CCC(=O)c1cc(-c2ccc(Cl)cc2)n(-c2ccc(S(N)(=O)=O)cc2)c1C`, the Potency is reported as “inactive”.
For `OC[C@H]1O[C@@H](n2cnc3c2NC=NC[C@H]3O)C[C@@H]1O`, the Potency was “inactive”.
In the case of `CCC(C)C(N)C(=O)NCCN1CCOCC1` (stereo not drawn), the Potency is reported as “inactive”.
In the case of `CC(C)(CC(=O)N1CCCC1)NCC(=O)N1C[C@@H](F)C[C@H]1C#N`, the Potency is reported as “inactive”.
In the case of `O=C(CCl)Nc1cccc(NC2=NS(=O)(=O)c3ccccc32)c1`, the Potency is reported as “inactive”.
For `O=C(Nc1cc(C(F)(F)F)cc(C(F)(F)F)c1)c1cnc(Cl)nc1C(F)(F)F`, the Potency was “inactive”.
With `Fc1ccc(-c2nc(C3CCNCC3)sc2-c2ccnc(NC3CC3)n2)cc1` the Potency was “inactive”.
In the case of `O=C(O)c1n[nH]c2c1C[C@H]1C[C@@H]21`, the Potency is reported as “inactive”.
In the case of `N#Cc1ccc(O[C@@H]2c3ccccc3C[C@H]2N2CCC[C@@H](N)C2)c(Cl)c1`, the Potency is reported as “inactive”.
For `O=c1cc(CN2CCOCC2)occ1OCCCCCSc1ccnc2cc(C(F)(F)F)ccc12`, the Potency was “inactive”.
In the case of `CC1(C)C[C@H]2C=C(C=O)[C@]3(C(=O)O)C[C@]3(C)[C@H]2C1`, the Potency is reported as “inactive”.
In the case of `COc1ccc(CC2NCCc3c2[nH]c2ccc(C)cc32)cc1OC` (stereo not drawn), the Potency is reported as “inactive”.

Test system: not listed separately
Test: qHTS for Inhibitors of the Aldehyde Dehydrogenase Family (ALDH1A2, ALDH1A3, ALDH2, ALDH3A1) (AID 2061307); note: nearly all actives have a fitted effect of over 50% in size; for potency: test system not described further here
Conditions: ALDH inhibition qHTS; series mostly up to 50.3 µM
In the case of `Cc1ccc(S(=O)(=O)c2ccc([N+](=O)[O-])o2)cc1`, the Potency is reported as 0.708 µM (active).
In the case of `Clc1cccc(COc2cncc(N3CCNCC3)n2)c1`, the Potency is reported as “inactive”.
With `CCNC(=O)OC1CCN(c2nncc3cc(OC)c(OC)cc23)CC1` the Potency was “inactive”.
In the case of `N[C@H]1Cc2ccccc2N(O)C1=O`, the Potency is reported as “inactive”.
With `COc1cc(CC2COC(c3ccc(OC4OC(CO)C(O)C(O)C4O)c(OC)c3)C2CO)ccc1O` (stereo not drawn) the Potency was “inactive”.
With `N#Cc1ccc(C(=O)N2CCC3(CC2)N=C(N)c2c(F)ccc(F)c2N3)cn1` the Potency was “inactive”.
For `Cc1onc(-c2c(Cl)cccc2Cl)c1C(=O)N[C@@H]1C(=O)N2[C@@H]1SC(C)(C)[C@@H]2C(=O)O`, the Potency was “inactive”.
In the case of `Oc1ccc(CC2NCCc3cc(O)c(O)cc32)cc1` (stereo not drawn), the Potency is reported as “inactive”.
In the case of `Cc1cc(Cl)ccc1COc1ccnn1-c1cc(C(=O)O)ccn1`, the Potency is reported as “inactive”.
For `CCN(CC)CCOCCOC(=O)C(CC)(CC)c1ccccc1`, the Potency was “inactive”.
In the case of `O=c1[nH]c2cccc(N3CCN(Cc4ccc(-c5ccccc5)cc4)CC3)c2o1`, the Potency is reported as “inactive”.
For `N#Cc1ccc(-c2cnc3[nH]cc(NC(=O)c4cccnc4)c3c2)cc1`, the Potency was 1.59 µM (active).
For `O=C1C[C@@H](c2ccc(O)cc2)Oc2cc(O)ccc21`, the Potency was 3.02 µM (active).
With `CC/C=C\[C@H](O)[C@H](O)C1=C(C)C(=O)[C@]2(O1)C(=O)N[C@@](O)(C(=O)c1ccccc1)[C@@H]2O` the Potency was “inactive”.
For `NC(N)=NCCC[C@H](NC(=O)c1sccc1NS(=O)(=O)c1cccc2nsnc12)C(=O)O`, the Potency was “inactive”.
In the case of `Cc1cn(C[C@H](N)C(=O)O)c(=O)n(Cc2ccsc2C(=O)O)c1=O`, the Potency is reported as “inactive”.
In the case of `C[S+](CC[C@H](N)C(=O)[O-])C[C@H]1O[C@@H](n2cnc3c(N)ncnc32)[C@H](O)[C@@H]1O` (stereo partly drawn), the Potency is reported as “inactive”.
For `COc1cccc(OC)c1C(=O)N[C@@H]1C(=O)N2[C@@H]1SC(C)(C)[C@@H]2C(=O)O`, the Potency was “inactive”.
In the case of `COC(=O)[C@]1(Cc2ccc(O)c(CC=C(C)C)c2)OC(=O)C(O)=C1c1ccc(O)cc1`, the Potency is reported as “inactive”.
With `N[C@@]1(C(=O)O)CC[C@H]2[C@H](C(=O)O)[C@H]21` the Potency was “inactive”.
For `NC(=O)[C@H]1CCS[C@@H]2C[C@]3(CCCN3C(=O)Cc3ccc(NC(=O)COc4ccc(Cl)cc4Cl)cc3)C(=O)N12`, the Potency was “inactive”.
In the case of `C=C1C(=O)O[C@H]2C[C@@H](C)[C@@H]3CCC(=O)[C@@]3(C)C[C@H]12`, the Potency is reported as 20.1 µM (active).
With `NCc1ccc(OCCCc2sc(-c3ccc4c(c3)/C(=N/Nc3nc5ccccc5s3)CCC4)nc2C(=O)O)cc1` the Potency was “inactive”.
With `O=C(O)c1cccc(-c2noc(-c3ccccc3F)n2)c1` the Potency was 0.302 µM (active).
In the case of `CC(O)(C#Cc1ccc2c(c1)N(c1nc(N)ncc1Cl)CC2)c1nccs1` (stereo not drawn), the Potency is reported as “inactive”.
With `CCOC(=O)[C@H](CCc1ccccc1)N[C@@H](C)C(=O)N1C(=O)N(C)C[C@H]1C(=O)O` the Potency was “inactive”.
For `O=C(CCN1CCN(C(=O)OCc2cc(Cl)cc(Cl)c2)CC1)c1ccc2[nH]c(=O)oc2c1`, the Potency was 0.201 µM (active).
For `C=C1CC[C@@H]2[C@](C)(CO)[C@H](O)CC[C@@]2(C)[C@@H]1CC(=O)C1=CCOC1=O`, the Potency was “inactive”.
With `CCC(=O)c1cc(-c2ccc(Cl)cc2)n(-c2ccc(S(N)(=O)=O)cc2)c1C` the Potency was “inactive”.
For `OC[C@H]1O[C@@H](n2cnc3c2NC=NC[C@H]3O)C[C@@H]1O`, the Potency was “inactive”.
In the case of `CCC(C)C(N)C(=O)NCCN1CCOCC1` (stereo not drawn), the Potency is reported as “inactive”.
With `CC(C)(CC(=O)N1CCCC1)NCC(=O)N1C[C@@H](F)C[C@H]1C#N` the Potency was “inactive”.
In the case of `O=C(CCl)Nc1cccc(NC2=NS(=O)(=O)c3ccccc32)c1`, the Potency is reported as “inactive”.
In the case of `O=C(Nc1cc(C(F)(F)F)cc(C(F)(F)F)c1)c1cnc(Cl)nc1C(F)(F)F`, the Potency is reported as “inactive”.
In the case of `Fc1ccc(-c2nc(C3CCNCC3)sc2-c2ccnc(NC3CC3)n2)cc1`, the Potency is reported as “inactive”.
With `O=C(O)c1n[nH]c2c1C[C@H]1C[C@@H]21` the Potency was “inactive”.
With `N#Cc1ccc(O[C@@H]2c3ccccc3C[C@H]2N2CCC[C@@H](N)C2)c(Cl)c1` the Potency was “inactive”.
In the case of `O=c1cc(CN2CCOCC2)occ1OCCCCCSc1ccnc2cc(C(F)(F)F)ccc12`, the Potency is reported as 22.5 µM (active).
With `CC1(C)C[C@H]2C=C(C=O)[C@]3(C(=O)O)C[C@]3(C)[C@H]2C1` the Potency was “inactive”.
With `COc1ccc(CC2NCCc3c2[nH]c2ccc(C)cc32)cc1OC` (stereo not drawn) the Potency was “inactive”.
